Pin1 inhibitor: inhibitors of human Pin1 | 390,000 compounds, 0.009% hits | Potency, µM (top dose mostly 115 µM), usual class: inhibitors | Q13526 | AID 504891 | Pin1 FP peptide displacement, HiFluor488, 10 min; active = well fitted inhibition curve with a large enough effect in the polarisation, with a control signal flat, not every such curve was filed as active; inconclusive = small, poorly fitted or top-dose-only effect, or effect the other way, or a change in a side signal; inactive = no such curve, though single readings can be large or run the other way; the % refers to the polarisation
Target sequence (Q13526 whole entry, looked up): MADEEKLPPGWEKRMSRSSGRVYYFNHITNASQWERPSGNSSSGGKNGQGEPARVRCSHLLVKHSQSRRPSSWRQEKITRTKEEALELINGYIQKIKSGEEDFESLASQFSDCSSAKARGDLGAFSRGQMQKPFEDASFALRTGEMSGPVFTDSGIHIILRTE
Tb PFK inh-1: blocks T. brucei phosphofructokinase; T. brucei PFK, ADP-Glo luminescence; Potency, µM (series often up to 57.5 µM), most hits filed as inhibitors; 330,000 compounds, 0.17% hits; AID 485367; note: nearly all actives have a fitted effect of over 60% in size
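Luminescent ADP detection (ADP-Glo, two-step: ATP depletion then ADP-to-ATP conversion for luciferase) reported PFK activity after 45 min room-temperature reaction of 1.25 nM enzyme with 0.5 mM F6P and 0.1 mM ATP at pH 8.0.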
PLK1 PBD inh: PLK1 (human) polo-box domain binding inhibition | 360,000 compounds, 2.8% hits | AID 720504 | Plk1 PBD binding of FITC phosphopeptide, fluorescence polarization | P53350 | Potency, µM, usual class: inhibitors; note: series mostly up to about 57 µM; nearly all actives have a fitted effect of over 65% in size
ASM inhibitor: blocks human secretory acid sphingomyelinase | placental ASM, HMU-PC fluorogenic substrate, 60 min | Potency, µM (titrated, usually from 57.5 µM), most hits filed as inhibitors | 340,000 compounds, 0.006% hits | AID 504937
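Human placenta-derived ASM enzyme was preincubated with compound for 10 minutes at room temperature, then given fluorogenic substrate HMU-PC0 (9 uM final) for 60 minutes at 37 °C; a pH 10 stop preceded fluorescence reading at Ex 386/Em 447 nm.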
TDP1 block: blocks human tyrosyl-DNA phosphodiesterase 1; Potency, µM (series often up to 130 µM), most hits filed as inhibitors; Q9NUW8; 350,000 compounds, 0.28% hits; AID 485290; recombinant TDP1, AlphaScreen DNA substrate cleavage; note: nearly all actives have a fitted effect of over 40% in size
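Recombinant human Tdp1 (E. coli-expressed, 1 nM final) preincubated with compounds 15 min at room temperature, then 5'-biotin/3'-phosphotyrosine-FITC DNA substrate (15 nM final) added for 5 min. AlphaScreen beads (10 ug/ml final) added 10 min; cleavage lowers signal.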
VDR inh: vitamin D3 receptor (human) inhibition. VDR-SRC2-3 peptide fluorescence polarization, 2 h. Potency, µM, hits mostly inhibitors. 400,000 compounds, 0.93% hits. AID 504847
Target sequence (P11473 whole entry, looked up): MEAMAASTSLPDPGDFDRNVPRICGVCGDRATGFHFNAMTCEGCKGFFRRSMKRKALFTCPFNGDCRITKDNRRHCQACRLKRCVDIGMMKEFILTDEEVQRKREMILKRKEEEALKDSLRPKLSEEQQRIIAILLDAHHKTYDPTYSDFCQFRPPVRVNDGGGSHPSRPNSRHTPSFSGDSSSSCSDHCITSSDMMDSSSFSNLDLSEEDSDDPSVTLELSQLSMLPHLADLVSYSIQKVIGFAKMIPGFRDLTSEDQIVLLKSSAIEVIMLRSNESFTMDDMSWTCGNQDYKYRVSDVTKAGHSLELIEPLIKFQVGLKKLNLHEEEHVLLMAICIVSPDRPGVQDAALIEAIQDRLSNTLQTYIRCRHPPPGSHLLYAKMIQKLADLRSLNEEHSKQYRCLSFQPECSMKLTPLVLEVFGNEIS
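Measured by FP: displacement of SRC2-3 coactivator peptide from VDR by library compounds, following a two-hour ambient incubation.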
Tb PFK KinaseGlo: Tb phosphofructokinase inhibition, orthogonal luminescence. 1,100 compounds, 47% hits. shares compounds with Tb PFK inh-1. Tb PFK enzyme, ATP depletion, Kinase-Glo Plus luminescence. Potency, µM (series often up to 57.5 µM); calls by dose curve; note: nearly all actives have a fitted effect of over 60% in size
Tb PFK inh-2: validation of T. brucei phosphofructokinase inhibitors. shares compounds with Tb PFK inh-1. purified T. brucei PFK, ADP-Glo luminescence, 45 min. Potency, µM (titrated, usually from 57.5 µM), actives largely listed as inhibitors. 1,100 compounds, 41% hits; note: nearly all actives have a fitted effect of over 60% in size
Of the large screens only hits and unclear results are named; the others gave an inactive call (follow-up assays come after a bar, where shown). This is a sample that favours compounds with a hit; in the whole collection about 3.1% have one here. Unless noted, calls come from the whole dose curve; as a rule, active = well fitted curve in the direction sought with a large enough effect; inconclusive = small, poorly fitted or top-dose-only effect, or another doubt; inactive = no such curve, though single readings can be large; an effect the other way counts as inactive or inconclusive.

Cc1ccc2[nH]c3c(c2c1)CN(C(=O)CN1C[C@H]2C[C@@H](C1)c1cccc(=O)n1C2)CC3	Pin1 inhibitor inconclusive (no result: TDP1 block)
CCCC(=O)O[C@@H]1[C@@H](C)[C@@]2(O)[C@@H](C=C(CO)C[C@@]3(O)C(=O)C(C)=C[C@@H]23)[C@@H]2C(C)(C)[C@]12OC(=O)CCC	none (no result: Pin1 inhibitor, Tb PFK inh-1, PLK1 PBD inh, ASM inhibitor)
O=[N+]([O-])c1ccc(N/N=C/c2ccc(O)c(O)c2O)c(S(=O)(=O)N2CCOCC2)c1	Pin1 inhibitor inconclusive, Tb PFK inh-1 inconclusive, PLK1 PBD inh 2.99µM, VDR inh inconclusive | Tb PFK KinaseGlo inconclusive | Tb PFK inh-2 inconclusive
O=C(Nc1cccs1)Nc1ccc(Br)cc1F	Tb PFK inh-1 inconclusive, VDR inh inconclusive | Tb PFK KinaseGlo inconclusive | Tb PFK inh-2 inconclusive
Nc1c(C(=O)NCc2ccco2)c2nc3ccccc3nc2n1Cc1ccccc1	none
O=C(CCS(=O)(=O)c1ccc(Br)cc1)NCc1ccco1	Tb PFK inh-1 16.9µM (no result: TDP1 block) | Tb PFK KinaseGlo 2.69µM | Tb PFK inh-2 5.36µM
O=C1Nc2ccccc2C2(CCN(CCc3ccc(C(F)(F)F)cc3)CC2)O1	none (no result: Pin1 inhibitor, Tb PFK inh-1, PLK1 PBD inh, ASM inhibitor)
CC1CCC(C(C)C)C(OC(=O)c2ccccc2N)C1 (centres undefined)	none (no result: Pin1 inhibitor, Tb PFK inh-1, PLK1 PBD inh, ASM inhibitor)
CCN(CC)C(=S)Nc1ccc(Cl)c(Cl)c1	Tb PFK inh-1 inconclusive, VDR inh inconclusive | Tb PFK KinaseGlo inactive | Tb PFK inh-2 inactive
OCCN1CCN(C(=S)c2ccc(Cl)c(Cl)c2)CC1	Tb PFK inh-1 19µM, PLK1 PBD inh 4.7µM, VDR inh 22µM | Tb PFK KinaseGlo 5.4µM | Tb PFK inh-2 13µM
O=C(CCc1ccccc1)NNC(=O)c1ccc(NC(=O)c2ccccc2)cc1	Tb PFK inh-1 inconclusive (no result: TDP1 block) | Tb PFK KinaseGlo inconclusive | Tb PFK inh-2 inconclusive
Cc1cc(O)ccc1Cl	none (no result: Pin1 inhibitor, Tb PFK inh-1, PLK1 PBD inh, ASM inhibitor)
N[C@@H](Cc1cc(I)c(O)c(I)c1)C(=O)O	VDR inh inconclusive
O=C1C=C(NCc2ccc(Cl)cc2Cl)C2(CCCCC2)O1	Tb PFK inh-1 10.7µM | Tb PFK KinaseGlo 5.36µM | Tb PFK inh-2 16.9µM
O=[N+]([O-])c1ccc(Cc2ccncc2)cc1	Tb PFK inh-1 inconclusive | Tb PFK KinaseGlo inconclusive | Tb PFK inh-2 30µM
O=C(Nc1ccc(S(=O)(=O)Nc2ccccc2)cc1)C1COc2ccccc2O1 (centres undefined)	Tb PFK inh-1 10.7µM | Tb PFK KinaseGlo 12µM | Tb PFK inh-2 30.1µM
Cc1ccc(-c2cc(C(=O)Nc3nccs3)c3ccccc3n2)o1	Tb PFK inh-1 30.1µM, PLK1 PBD inh inconclusive | Tb PFK KinaseGlo 21.3µM | Tb PFK inh-2 inconclusive
Cc1cc(C)c2c(=O)n(CC(=O)N3CCC(N4CCCCC4)CC3)sc2n1	Tb PFK inh-1 2.39µM, PLK1 PBD inh 2.99µM, VDR inh 20µM | Tb PFK KinaseGlo inconclusive | Tb PFK inh-2 3.01µM
CCCNC(=O)Cn1sc2nc(C)cc(C)c2c1=O	Tb PFK inh-1 8.49µM, PLK1 PBD inh 1.68µM, VDR inh 5.01µM | Tb PFK KinaseGlo inconclusive | Tb PFK inh-2 8.49µM
O=c1/c(=C\c2cc([N+](=O)[O-])cc([N+](=O)[O-])c2O)sc2nc3ccccc3n12	Pin1 inhibitor inconclusive, Tb PFK inh-1 inconclusive, PLK1 PBD inh inconclusive, VDR inh 39.8µM | Tb PFK KinaseGlo inconclusive | Tb PFK inh-2 inactive
O=C(O)C1C2CCC(O2)C1C(=O)Nc1cccc(Br)c1 (centres undefined)	none (no result: TDP1 block)
O=C1/C(=C/c2ccc(O)c(O)c2)Oc2cc(O)ccc21	Pin1 inhibitor inconclusive, Tb PFK inh-1 inconclusive (no result: TDP1 block) | Tb PFK KinaseGlo inactive | Tb PFK inh-2 inconclusive
C=C(C)C(=O)Nc1ccc2c(c1)OCCOCCOCCO2	Tb PFK inh-1 10.7µM (no result: Pin1 inhibitor, TDP1 block) | Tb PFK KinaseGlo 0.536µM | Tb PFK inh-2 0.675µM
O=[N+]([O-])c1ccc(NCc2ccncc2)cc1	Tb PFK inh-1 5.4µM (no result: TDP1 block) | Tb PFK KinaseGlo 3.4µM | Tb PFK inh-2 7.6µM
COc1cc(C2c3cc4c(cc3C(O)C3COC(=O)C23)OCO4)cc(OC)c1O (centres undefined)	none (no result: Pin1 inhibitor, Tb PFK inh-1, PLK1 PBD inh, ASM inhibitor)
O=C1NC(=O)N(c2ccccc2)C(=O)/C1=C\c1ccc2c3c(cccc13)CC2	none (no result: Pin1 inhibitor, PLK1 PBD inh, ASM inhibitor, TDP1 block, VDR inh)
O=C(COC(=O)c1cccc(NC(=O)c2ccc(Br)cc2)c1)c1ccc(Br)cc1	none (no result: Tb PFK inh-1, PLK1 PBD inh, ASM inhibitor, TDP1 block)
O=C(Oc1ccccc1)N1CCC2(CCN(Cc3nccs3)CC2)CC1	none (no result: Pin1 inhibitor, Tb PFK inh-1, PLK1 PBD inh, ASM inhibitor, TDP1 block)
CCN(CC)S(=O)(=O)c1ccc2c(c1)c(=O)c(C(=O)NCc1ccccc1OC)cn2C	none (no result: Tb PFK inh-1, PLK1 PBD inh, ASM inhibitor)
COC(=O)[C@H]1[C@@H](c2ccccc2)[C@@]2(c3ccccc3)Oc3ccccc3[C@@]1(O)[C@@H]2O	none (no result: Pin1 inhibitor, Tb PFK inh-1, PLK1 PBD inh, ASM inhibitor, VDR inh)
O=c1c2cc([N+](=O)[O-])ccc2nc(CN2CCOCC2)n1-c1ccccc1F	none (no result: Pin1 inhibitor, PLK1 PBD inh, ASM inhibitor, VDR inh)
NCCOc1ccccc1Cc1ccccc1	Tb PFK inh-1 19µM | Tb PFK KinaseGlo inconclusive | Tb PFK inh-2 inconclusive
CC1CC[C@@]2(OC1)OC1C(O)C3C4CC[C@H]5CC(O[C@@H]6O[C@@H](CO)[C@H](OC7OC(CO)C(O)C(OC8OCC(O)C(O)[C@H]8O)[C@@H]7O[C@@H]7OC(CO)[C@H](O)[C@@H](O[C@@H]8OC(CO)C(O)C(O)C8O)C7O)C(O)C6O)C(O)C[C@]5(C)C4CC[C@]3(C)C1C2C (some centres undefined)	none (no result: Pin1 inhibitor, Tb PFK inh-1, PLK1 PBD inh, ASM inhibitor)

Source: PubChem BioAssay
